MazEF act: activators of E. coli MazEF toxin-antitoxin RNase, primary screen, biochemical, fluorescence, uHTS; Endoribonuclease toxin MazF (Escherichia coli (strain K12)), P0AE70; FAM/BHQ RNA-DNA oligo cleavage fluorescence, 5 h; activation, % at 20 µM; hit rate 0.32% among 350,000; in the data active = activation above about 50%
Target sequence (P0AE70 whole entry, looked up): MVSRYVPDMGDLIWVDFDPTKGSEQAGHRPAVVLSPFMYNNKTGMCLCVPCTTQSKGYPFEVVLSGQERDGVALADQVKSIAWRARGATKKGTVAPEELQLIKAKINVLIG
PrPC TRFRET: inhibitors of human cell surface prion protein PrPC, primary screen, cell-based, TR-FRET; hit rate 0.43% among 370,000; TR-FRET read-out; inhibition, % at 13.8 µM; in the data active = inhibition above about 24%; also: 0% = median of the test wells and 100% = reference compound wells
Yp Topo-I inh: Yersinia pestis topoisomerase I inhibitors, primary screen, biochemical, cleavage product accumulation, plate reader, single point. Y. pestis Topo-I cleavage product accumulation. activity, % at 10 µM. hit rate 0.064% among 360,000. DNA topoisomerase I (Yersinia pestis CO92); in the data active = activity above about 50%, passing the limit was not always enough
DUSP3 inh: VHR1 phosphatase inhibitors, primary screen, biochemical, absorbance, uHTS; Dual specificity protein phosphatase 3 (Homo sapiens), P51452; recombinant VHR phosphatase, pNPP absorbance; inhibition, % at 13.3 µM; hit rate 0.52% among 290,000; AID 1654, 2009; in the data active = inhibition above about 50%
Target sequence (P51452 whole entry, looked up): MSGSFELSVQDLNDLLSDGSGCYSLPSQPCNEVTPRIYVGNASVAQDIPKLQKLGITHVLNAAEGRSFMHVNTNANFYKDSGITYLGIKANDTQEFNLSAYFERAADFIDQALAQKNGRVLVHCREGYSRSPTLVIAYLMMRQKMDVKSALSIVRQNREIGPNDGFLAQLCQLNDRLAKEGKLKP
Vc quorum ag: inducers of Vibrio cholerae quorum light production without autoinducers, primary screen, BH1578 luxS cqsA deficient, single point. activation, % at 18.7 µM. hit rate 0.16% among 350,000. V. cholerae BH1578 lux reporter, luminescence, 6 h; in the data active = activation mostly above about 9.7%, no sharp cut-off
CCHFV vOTU inh: CCHFV vOTU protease inhibitors, primary screen, biochemical, Pep-AMC substrate, fluorescence; Crimean-Congo hemorrhagic fever virus L polyprotein viral ovarian tumor (vOTU) protease …; inhibition, % at 11.5 µM; hit rate 0.55% among 370,000; AID 651958, 2012; in the data active = inhibition above about 30%; also: 0% = vehicle wells with enzyme and 100% = no enzyme wells
* marks the source's active call; other numbers are inactive results; i = inactive; . = no result shown. A selection: hits, their analogues and other compounds. The true share with any hit is near 1.8%.

SMILES | MazEF act | PrPC TRFRET | Yp Topo-I inh | DUSP3 inh | Vc quorum ag | CCHFV vOTU inh
O=C(O)/C(=C\c1cccc(F)c1)c1ccc(S(=O)(=O)N2CCCCC2)s1 | 2 | -5 | 1 | -6 | -1 | 0
CC(=O)N1CCc2c(sc(NC(=O)c3ccc([N+](=O)[O-])o3)c2C(N)=O)C1 | 0 | -41 | -6 | . | -1 | 47*
Cn1ccc2c(N3CCCCCC3)cc3c(c21)C1CCC3O1 (centres undefined) | . | -4 | . | . | . | 2
CCN(CC)c1nc2ccccc2[nH]c1=O | -12 | 3 | 2 | 16 | -1 | 4
O=C(Cn1ccc2ccccc2c1=O)NCCC(=O)N1CCN(c2ccccc2)CC1 | 11 | 4 | 3 | 53* | 0 | -9
O=C(NCCN1CCOCC1)C1CC(=O)N(c2ccc(Cl)cc2)C1 (centres undefined) | 6 | 6 | -5 | 50* | 0 | -7
Cn1c(=O)cc(OCCCC(=O)NCc2cccnc2)c2ccccc21 | 8 | -1 | 3 | 22 | 6 | -4
COc1ccc(N2CCN(C(=O)CN(c3cccc(OC)c3)S(=O)(=O)c3ccccc3)CC2)cc1 | 0 | -6 | 23 | 10 | 0 | 3
CCN(C)C(=O)CNc1nnnn1-c1ccccc1 | . | 2 | . | . | . | -7
COc1ccc(NC(=O)c2cc(-c3ccccc3)oc2C)cc1 | 2 | 1 | 8 | 8 | 0 | 7
CC(COc1cccc(OC(F)(F)F)c1)CN1CCC(C(O)(c2ccccc2)c2ccccc2)CC1 (centres undefined) | . | -4 | . | . | . | 14
O=[N+]([O-])c1ccc(NN=Cc2ccc3c(c2)OCO3)nc1 | 106* | -6 | -5 | . | -1 | -1
Oc1[nH]c(N=C2N=c3ccccc3=N2)c2ccccc12 | 56* | 20 | -10 | 32 | 8 | 4
CCOC(=O)c1c(N)sc2c1CCC(CC)C2 (centres undefined) | -7 | -2 | -2 | 2 | . | 3
CCCCNS(=O)(=O)c1ccc2nc(SCC(=O)Nc3sccc3C#N)[nH]c2c1 | 5 | 21 | -3 | 10 | . | 30*
O=C(NCCc1cccc(Cl)c1)C1CCC(=O)N(Cc2ccc(Cl)cc2)C1 (centres undefined) | -4 | -2 | 14 | 59* | 0 | 12
CCN(CC)S(=O)(=O)c1ccc(C(=O)NCc2ccc3c(c2)OCO3)cc1 | 10 | 0 | 6 | 19 | i | -9
O=C(NCC(=O)N1CCN(Cc2ccccc2)CC1)c1ccc(Br)cc1 | 2 | -7 | 12 | 12 | -1 | -7
Nc1cccc(CCc2ccncc2)c1 | 5 | 7 | -5 | 58* | -1 | 5
O=C(NCc1ccccc1Cl)C1CCN(S(=O)(=O)N2CCCCCC2)CC1 | 1 | -2 | 7 | 54* | 0 | -8
O=C(O)c1ccc(N/N=C/C(Br)=C/c2ccccc2)cc1 | 61* | 1 | -12 | 1 | 0 | 9
COc1ccc(N2C(=O)CC(Sc3ncn[nH]3)C2=O)c(OC)c1 (centres undefined) | 7 | 11 | 3 | -4 | i | 55*
C=CCNC(=S)NNC(=O)c1ccc(Br)cc1 | 3 | -3 | 3 | 23 | 0 | 17
CN(C)c1ccc(Nc2nc(-c3cccnc3)cs2)cc1 | -5 | -2 | 2 | 15 | -1 | 8
OCC[C@@H]1C[C@@H](O)[C@H](O)[C@]2(CCCc3ccccc3O2)O1 | 4 | -1 | 5 | 52* | i | 4
Cc1cccc(C(=O)N(Cc2nc3ccccc3c(=O)[nH]2)C2CCCCC2)c1 | 4 | 17 | 54* | 52* | -1 | 24
C[C@H](CO)N1C[C@H](C)[C@@H](CN(C)C(=O)Nc2ccc3c(c2)OCO3)Oc2ccc(NS(=O)(=O)c3cn(C)cn3)cc2C1=O | 6 | 6 | -1 | . | -1 | -5
Cc1cccc(OCC(=O)NCC(=O)N/N=C/c2cc(Br)cc(Br)c2O)c1 | 12 | 3 | 0 | 12 | 0 | 25
CCN1CCN(C(=S)c2ccc(Br)cc2)CC1 | 0 | 0 | -8 | 52* | 1 | -4
